Records with an inconclusive call do not appear. Calls of active or inactive are those of the source. Unless noted, calls come from the whole dose curve; as a rule, active = well fitted curve in the direction sought with a large enough effect in the repeat runs; inconclusive = weak or mixed curves; inactive = no such curve, though single readings can be large; an effect the other way counts as inactive or inconclusive.
Columns and labels:
[1] = qHTS assay to identify small molecule agonists of the estrogen receptor beta (ER-beta) signaling pathway - cell viability counter screen (AID 1259380); note: nearly all actives have a fitted effect of over 30% in size; note: potency is the fitted concentration of half-maximal effect
Procedure, shortened: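 Luminescence read-out (CellTiter-Glo, 30 min, room temp) taken in the same wells as the beta-lactamase reporter assay; ER-beta-UAS-bla HEK293T cells exposed to DMSO-dissolved compounds for 16 hr at 37C in 2% charcoal-stripped FBS medium.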

[2] = molecular target: Androgen receptor (Homo sapiens) (UniProt P10275); assay: qHTS assay to identify small molecule agonists of the androgen receptor (AR) signaling pathway in the presence of an antagonist (AID 1259381; calls by dose curve; note: nearly all actives have a fitted effect of over 15% in size)
Androgen receptor (Homo sapiens), sequence (P10275 whole entry, looked up): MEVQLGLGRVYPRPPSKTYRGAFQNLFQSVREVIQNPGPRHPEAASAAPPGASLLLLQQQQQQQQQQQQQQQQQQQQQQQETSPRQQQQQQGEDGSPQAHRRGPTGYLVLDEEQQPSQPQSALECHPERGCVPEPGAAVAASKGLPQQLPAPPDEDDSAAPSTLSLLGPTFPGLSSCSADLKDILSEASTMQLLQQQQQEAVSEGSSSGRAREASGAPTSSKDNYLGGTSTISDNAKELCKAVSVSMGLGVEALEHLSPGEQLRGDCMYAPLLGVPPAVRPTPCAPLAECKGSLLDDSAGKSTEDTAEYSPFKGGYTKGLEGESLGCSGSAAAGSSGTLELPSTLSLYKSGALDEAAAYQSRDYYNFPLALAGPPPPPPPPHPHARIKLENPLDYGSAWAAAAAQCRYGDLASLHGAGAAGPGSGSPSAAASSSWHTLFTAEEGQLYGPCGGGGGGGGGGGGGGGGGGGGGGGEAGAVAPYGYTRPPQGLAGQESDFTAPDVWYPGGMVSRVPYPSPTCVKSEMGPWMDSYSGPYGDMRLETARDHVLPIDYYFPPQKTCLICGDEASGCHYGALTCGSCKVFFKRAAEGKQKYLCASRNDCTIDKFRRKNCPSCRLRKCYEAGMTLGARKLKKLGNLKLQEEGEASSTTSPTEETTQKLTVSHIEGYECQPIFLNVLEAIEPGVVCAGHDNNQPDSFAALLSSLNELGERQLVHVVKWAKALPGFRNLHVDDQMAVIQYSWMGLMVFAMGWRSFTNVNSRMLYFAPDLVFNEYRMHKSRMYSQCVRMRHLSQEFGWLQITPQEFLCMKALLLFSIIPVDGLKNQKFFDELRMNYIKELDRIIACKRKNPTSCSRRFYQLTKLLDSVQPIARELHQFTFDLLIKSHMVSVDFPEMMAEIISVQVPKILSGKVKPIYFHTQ
Procedure, shortened: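 Luciferase read-out (ONE-Glo, 30min room temperature) in MDA-kb2 MMTV-reporter cells; agonist mode run in presence of AR antagonist nilutamide, 3.0uM final. Compounds tested as 15-point series, 16hr exposure at 37C, 0% CO2.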

[3] = qHTS assay to identify small molecule antagonists of the estrogen receptor beta (ER-beta) signaling pathway - cell viability counter screen (AID 1259382); note: nearly all actives have a fitted effect of over 55% in size; note: potency is the fitted concentration of half-maximal effect;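 for activity change, negative = cytotoxicity: HEK293T cells carrying ER-beta-UAS-bla reporter stimulated with estradiol; series mostly up to about 92 µM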
Procedure, shortened: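 Luminescent ATP read-out (CellTiter-Glo, 30 min, RT) taken in the same wells as the bla reporter assay. HEK293T ER-beta-UAS-bla cells in 2% charcoal-stripped FBS were exposed to compounds with 1nM E2 for 16 hr at 37C.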

[4] = qHTS assay to identify small molecule agonists or antagonists of the thyroid stimulating hormone receptor (TSHR) signaling pathway - wild type cell line counter screen (AID 1259384; calls by dose curve)
Procedure, shortened: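 Wild-type Hek293 cells, 800/well, 18 h at 37C, then compound with Ro20-1724 for 30 min RT. cAMP by HTRF (cAMP-d2/anti-cAMP cryptate), 1 h RT, fluorescence read. 15 concentrations, triplicates.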

[5] = molecular target: Thyrotropin receptor (Homo sapiens) (UniProt P16473); assay: qHTS assay to identify small molecule antagonists of the thyroid stimulating hormone receptor (TSHR) signaling pathway (AID 1259385; calls by dose curve; note: nearly all actives have a fitted effect of over 20% in size; note: potency is the fitted concentration of half-maximal effect)
Thyrotropin receptor (Homo sapiens), sequence (P16473 whole entry, looked up): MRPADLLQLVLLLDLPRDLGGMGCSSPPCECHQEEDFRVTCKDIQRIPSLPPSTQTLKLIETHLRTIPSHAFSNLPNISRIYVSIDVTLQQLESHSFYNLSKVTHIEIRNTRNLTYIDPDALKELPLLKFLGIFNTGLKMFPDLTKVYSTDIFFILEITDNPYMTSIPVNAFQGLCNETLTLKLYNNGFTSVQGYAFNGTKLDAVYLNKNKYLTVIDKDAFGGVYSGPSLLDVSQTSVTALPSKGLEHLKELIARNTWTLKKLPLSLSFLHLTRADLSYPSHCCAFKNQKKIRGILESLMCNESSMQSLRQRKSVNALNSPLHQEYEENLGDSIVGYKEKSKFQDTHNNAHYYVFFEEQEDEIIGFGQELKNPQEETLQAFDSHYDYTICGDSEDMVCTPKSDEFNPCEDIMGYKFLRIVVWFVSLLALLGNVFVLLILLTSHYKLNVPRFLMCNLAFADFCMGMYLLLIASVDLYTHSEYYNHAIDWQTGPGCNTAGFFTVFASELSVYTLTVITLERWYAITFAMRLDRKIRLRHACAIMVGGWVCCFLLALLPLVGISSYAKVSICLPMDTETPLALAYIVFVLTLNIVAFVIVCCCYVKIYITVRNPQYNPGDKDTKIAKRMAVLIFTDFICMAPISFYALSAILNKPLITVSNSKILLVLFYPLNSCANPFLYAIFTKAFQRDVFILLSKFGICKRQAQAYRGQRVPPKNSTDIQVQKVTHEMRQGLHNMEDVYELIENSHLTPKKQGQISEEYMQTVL
Procedure, shortened: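 TSHR-HEK293 cells (800/well) plated 18 h, then compounds with Ro20-1724 and TSH at 1.5 ng/mL final, 30 min at room temperature. cAMP quantified by HTRF (cAMP-d2/anti-cAMP-cryptate, 1 h); 15 concentrations in triplicate.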

[6] = qHTS assay to identify small molecule agonists of the estrogen receptor alpha (ER-alpha) signaling pathway in the presence of an antagonist - cell viability counter screen (AID 1259386);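 note: cells exposed to compounds for 22 h at 37 °C before the viability read; nearly all actives have a fitted effect of over 30% in size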; note: potency is the fitted concentration of half-maximal effect; for activity change, negative = cytotoxicity: series mostly up to about 92 µM
Procedure, shortened: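 Read-out: CellTiter-Fluor fluorescence after 1hr reagent incubation, measured in the same wells as the luciferase readout. VM7Luc4E2 cells were exposed to 15 compound concentrations with 10.0nM ICI-182,780 for 22hr at 37C.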

[7] = molecular target: Progesterone receptor (Homo sapiens) (UniProt P06401); assay: qHTS assay to identify small molecule agonists of the progesterone receptor (PR) signaling pathway (AID 1346784; calls by dose curve; note: nearly all actives have a fitted effect of over 30% in size)
Progesterone receptor (Homo sapiens), sequence (P06401 whole entry, looked up): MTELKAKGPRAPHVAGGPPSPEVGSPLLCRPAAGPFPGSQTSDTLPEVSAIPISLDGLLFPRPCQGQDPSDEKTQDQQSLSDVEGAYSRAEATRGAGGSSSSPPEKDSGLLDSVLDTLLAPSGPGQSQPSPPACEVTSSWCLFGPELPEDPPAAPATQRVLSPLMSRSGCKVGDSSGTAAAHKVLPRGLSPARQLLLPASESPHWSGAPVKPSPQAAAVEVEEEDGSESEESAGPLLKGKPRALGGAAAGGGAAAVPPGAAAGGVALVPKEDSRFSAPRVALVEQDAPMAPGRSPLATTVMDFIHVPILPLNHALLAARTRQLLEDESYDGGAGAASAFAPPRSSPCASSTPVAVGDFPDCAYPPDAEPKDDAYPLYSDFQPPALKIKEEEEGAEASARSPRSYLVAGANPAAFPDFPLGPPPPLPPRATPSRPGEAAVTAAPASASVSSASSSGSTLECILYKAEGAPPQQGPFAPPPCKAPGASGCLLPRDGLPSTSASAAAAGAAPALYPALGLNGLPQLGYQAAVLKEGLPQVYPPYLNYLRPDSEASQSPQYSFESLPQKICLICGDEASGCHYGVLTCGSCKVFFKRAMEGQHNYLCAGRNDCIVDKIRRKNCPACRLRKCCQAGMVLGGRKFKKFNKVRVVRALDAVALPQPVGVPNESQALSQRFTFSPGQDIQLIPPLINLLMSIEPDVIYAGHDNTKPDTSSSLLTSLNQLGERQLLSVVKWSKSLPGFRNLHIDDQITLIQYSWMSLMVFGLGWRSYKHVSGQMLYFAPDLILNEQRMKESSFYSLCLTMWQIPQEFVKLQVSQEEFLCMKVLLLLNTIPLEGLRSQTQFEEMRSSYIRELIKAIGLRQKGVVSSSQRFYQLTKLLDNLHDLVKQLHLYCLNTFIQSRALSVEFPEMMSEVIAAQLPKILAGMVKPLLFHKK
Procedure, shortened: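 Beta-lactamase reporter read-out: after 16 hr compound treatment at 37C and a further 2 hr at room temperature with LiveBLAzer B/G FRET substrate, fluorescence was measured in PR-UAS-bla HEK 293T cells grown in 2% charcoal-stripped serum.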

[8] = qHTS assay to identify small molecule antagonists of the progesterone receptor (PR) signaling pathway - cell viability counter screen (AID 1346798); note: nearly all actives have a fitted effect of over 50% in size; note: potency is the fitted concentration of half-maximal effect;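 for activity change, negative = cytotoxicity: HEK293T PR-UAS-bla cells stimulated with the agonist R5020; series mostly up to about 92 µM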
Procedure, shortened: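 HEK293T PR-UAS-bla, 2% charcoal-stripped FBS; 4 hr pre-plate; cpd + R5020, 16 h 37C; LiveBLAzer read first; then CellTiter-Glo 30 min RT, luminescence.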

[9] = molecular target: Progesterone receptor (Homo sapiens) (UniProt P06401); assay: qHTS assay to identify small molecule antagonists of the progesterone receptor (PR) signaling pathway (AID 1346795; active = well fitted inhibition curve with a large enough effect in the signal ratio in the repeat runs, not every such curve was filed as active; the % refers to the signal ratio; note: potency is the fitted concentration of half-maximal effect)
Procedure, shortened: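 Read-out is fluorescence from the LiveBLAzer B/G FRET substrate, cleaved by a UAS-controlled beta-lactamase in PR-UAS-bla HEK293T cells after 16 hr exposure to compound plus 1 nM promegestone (final), followed by 2 hr at room temperature.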

[10] = molecular target: Estrogen receptor (Homo sapiens) (UniProt P03372); assay: qHTS assay to identify small molecule agonists of the estrogen receptor alpha (ER-alpha) signaling pathway in the presence of an antagonist (AID 1259383; calls by dose curve; note: nearly all actives have a fitted effect of over 15% in size; note: potency is the fitted concentration of half-maximal effect; for activation: top concentration of the series differs between compounds)
Estrogen receptor (Homo sapiens), sequence (P03372 whole entry, looked up): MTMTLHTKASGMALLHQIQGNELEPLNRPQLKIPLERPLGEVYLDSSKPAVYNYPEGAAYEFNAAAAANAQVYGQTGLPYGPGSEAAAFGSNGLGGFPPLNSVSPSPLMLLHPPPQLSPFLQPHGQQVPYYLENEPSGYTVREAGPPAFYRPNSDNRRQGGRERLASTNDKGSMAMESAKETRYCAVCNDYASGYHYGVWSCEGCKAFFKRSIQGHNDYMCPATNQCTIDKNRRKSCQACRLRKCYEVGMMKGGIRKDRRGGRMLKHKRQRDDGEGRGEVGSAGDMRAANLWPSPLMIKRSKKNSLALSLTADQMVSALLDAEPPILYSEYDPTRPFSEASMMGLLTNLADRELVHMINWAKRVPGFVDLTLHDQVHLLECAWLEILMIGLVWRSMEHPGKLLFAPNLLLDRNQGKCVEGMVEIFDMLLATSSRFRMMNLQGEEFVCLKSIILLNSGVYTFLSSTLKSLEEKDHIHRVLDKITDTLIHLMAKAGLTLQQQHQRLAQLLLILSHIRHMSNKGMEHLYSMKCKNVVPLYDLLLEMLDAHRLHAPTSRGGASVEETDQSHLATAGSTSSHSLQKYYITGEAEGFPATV
Procedure, shortened: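 Luciferase luminescence (ONE-Glo, 30min at room temperature) measured in VM7Luc4E2 cells after 22hr compound exposure at 15 concentrations, with 10.0nM ICI-182,780 final present; cells express endogenous ER-alpha and carry four EREs upstream of luciferase.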
% is set by controls: 0 for no effect and ±100 for the full control effect.

Nc1cc([N+](=O)[O-])ccc1Cl
inactive: Potency [1] | Potency [2] | Potency [3] | Potency [4] | Potency [5] | Potency [6] | outcome [7] | Potency [8]

CC(C)(C)c1cc(CCC(=O)OCCSCCOC(=O)CCc2cc(C(C)(C)C)c(O)c(C(C)(C)C)c2)cc(C(C)(C)C)c1O
inactive: Potency [1] | Potency [2] | Potency [3] | Potency [4] | Potency [5] | Potency [6] | outcome [7] | Potency [9] | Potency [8]

N#Cc1nc(Cl)c(Cl)c(Cl)c1Cl
inactive: Potency [2] | Potency [4] | Potency [5]
active: Potency [1] 15.4 µM | Potency [3] 30.6 µM | Potency [8] 24.3 µM

CCCCCCCCSCc1cc(C)c(O)c(CSCCCCCCCC)c1
inactive: Potency [1] | Potency [2] | Potency [3] | Potency [10] | Potency [5] | Potency [6] | outcome [7] | Potency [8]

O=C(c1ccccc1)c1ccc(Cl)cc1
inactive: Potency [1] | Potency [2] | Potency [3] | Potency [4] | Potency [5] | Potency [6] | outcome [7] | Potency [9] | Potency [8]

C[C@H]1O[C@@H](O[C@H]2CC[C@@]3(C)[C@H](CC[C@@H]4[C@@H]3C[C@@H](O)[C@]3(C)[C@@H](C5=CC(=O)OC5)CC[C@]43O)C2)C[C@H](O)[C@@H]1O[C@H]1C[C@H](O)[C@H](O[C@H]2C[C@H](O)[C@H](O[C@@H]3O[C@H](CO)[C@@H](O)[C@H](O)[C@H]3O)[C@@H](C)O2)[C@@H](C)O1
active: Potency [1] 0.168 µM | Potency [3] 0.188 µM | Potency [8] 0.298 µM
inactive: Potency [2] | Potency [10] | Potency [6] | outcome [7]

N#CCCOCCC#N
inactive: Potency [1] | Potency [2] | Potency [3] | Potency [4] | Potency [5] | Potency [6] | outcome [7] | Potency [8]

CCc1cccc(CC)c1
inactive: Potency [1] | Potency [2] | Potency [3] | Potency [10] | Potency [6] | outcome [7] | Potency [9] | Potency [8]

O=C1OCc2ccccc21
inactive: Potency [1] | Potency [2] | Potency [3] | Potency [4] | Potency [5] | outcome [7] | Potency [9] | Potency [8]

O=c1cc[nH]cc1
inactive: Potency [1] | Potency [2] | Potency [3] | Potency [10] | Potency [4] | Potency [5] | Potency [6] | outcome [7] | Potency [9] | Potency [8]

C=CC(=O)OCC(Br)CBr (stereo not given)
inactive: Potency [1] | Potency [2] | Potency [3] | Potency [10] | Potency [5] | Potency [6] | outcome [7] | Potency [9] | Potency [8]

CCC(O)CO (stereo not given)
inactive: Potency [1] | Potency [2] | Potency [3] | Potency [10] | Potency [5] | outcome [7] | Potency [9] | Potency [8]

CC1CCC(C(C)(C)O)CC1 (stereo not given)
inactive: Potency [1] | Potency [2] | Potency [3] | Potency [6] | outcome [7] | Potency [8]

CCSCC
inactive: Potency [1] | Potency [3]

CCCCCCCCCCCCCCCCCCNC(=O)OC1CCN(C(=O)OC[C@H](COC(=O)N(Cc2cccc[n+]2CC)C(=O)c2ccccc2OC)OC)CC1
inactive: Potency [2] | Potency [10] | Potency [4]
active: Potency [1] 26.6 µM | Potency [5] 29.8 µM

Cc1cccc2c1ccc1ccccc12
inactive: Potency [1] | Potency [2] | Potency [3] | Potency [6] | outcome [7] | Potency [8]

CCc1cccc(C)c1N(C(=O)C(=O)O)C(C)COC (stereo not given)
inactive: Potency [1] | Potency [3] | Potency [10] | Potency [4] | Potency [5] | Potency [6] | outcome [7] | Potency [9] | Potency [8]

CCNc1nc(NC(C)(C)C)nc(OC)n1
inactive: Potency [1] | Potency [3] | Potency [10] | Potency [4] | Potency [5] | Potency [6] | outcome [7] | Potency [9] | Potency [8]

O[Si](c1ccccc1)(c1ccccc1)c1ccccc1
active: Potency [1] 48.6 µM
inactive: Potency [2] | Potency [10] | Potency [4] | Potency [5] | outcome [7] | Potency [8]

CC(=O)[C@]1(O)Cc2c(O)c3c(c(O)c2[C@@H](O[C@H]2C[C@H](N)[C@H](O)[C@H](C)O2)C1)C(=O)c1ccccc1C3=O
active: Potency [1] 2.66 µM | Potency [6] 18.8 µM
inactive: Potency [2] | Potency [3] | Potency [8]

O=C(O)CN(CCCN(CC(=O)O)CC(=O)O)CC(=O)O
inactive: activity change, negative = cytotoxicity [1] -20.5% [at 19 µM] | activation [2] 1.23% [at 19 µM] | activation [10] -0.204% [at 19 µM] | activity change, negative = inhibition [5] 1.63% [at 19 µM] | activity change, negative = cytotoxicity [6] -13.1% [at 19 µM] | activation [7] 8.3% [at 19 µM] | activity change, negative = inhibition [9] -17.6% [at 18.9 µM] | activity change, negative = cytotoxicity [8] -17.6% [at 18.9 µM]

CCOC(=O)[C@H](O)[C@@H](O)C(=O)OCC
inactive: Potency [1] | Potency [2] | Potency [3] | Potency [6] | outcome [7] | Potency [9] | Potency [8]

COc1cc(/C=C/C(=O)CC(=O)/C=C/c2ccc(O)c(OC)c2)ccc1O
active: Potency [1] 69 µM | Potency [6] 61.5 µM
inactive: Potency [2] | Potency [4]

O=C(NCc1ncc(C(F)(F)F)cc1Cl)c1c(Cl)cccc1Cl
inactive: Potency [2] | Potency [10] | Potency [4] | Potency [6] | outcome [7]
active: Potency [1] 43.3 µM | Potency [9] 24.3 µM

CCN(CC)c1ccc(N=Nc2ccccc2)cc1
active: Potency [1] 17.2 µM | Potency [3] 30.6 µM | Potency [10] 0.193 µM | Potency [5] 68.6 µM | Potency [6] 30.6 µM | Potency [9] 19.3 µM
inactive: Potency [4] | Potency [8]

Cn1ccnc1
inactive: Potency [1] | Potency [3] | Potency [10] | Potency [4] | Potency [5] | Potency [6] | outcome [7] | Potency [9] | Potency [8]
